FLuc inh-1 = inhibitors of firefly (Photinus pyralis) luciferase; P08659; purified P. pyralis luciferase, luminescence, biochemical; Potency, µM (series often up to 115 µM), most hits filed as inhibitors; 76,000 compounds, 2.5% hits; also: % is scaled to controls: 0 for no effect and ±100 for the full control effect; nearly all actives have a fitted effect of over 65% in size
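FLuc 10nM, D-luciferin 10uM, ATP 10uM, Mg acetate 10mM, Tris acetate pH 7.5, Tween/BSA; cpd qHTS; enzyme added last; CCD luminescence.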
hNpr1 antagonist = blocks ANP-stimulated signaling of human Npr1 receptor. 76,000 compounds, 1.6% hits. P16066. HEK293 hNpr1 GloSensor cGMP, ANP-stimulated luminescence. Potency, µM (titrated, usually from 46.3 µM), inactives show top-dose activity change, negative = inhibition, most hits filed as inhibitors; calls by dose curve; also: % is scaled to controls: 0 for no effect and ±100 for the full control effect; nearly all actives have a fitted effect of over 60% in size
Target sequence (P16066 whole entry, looked up): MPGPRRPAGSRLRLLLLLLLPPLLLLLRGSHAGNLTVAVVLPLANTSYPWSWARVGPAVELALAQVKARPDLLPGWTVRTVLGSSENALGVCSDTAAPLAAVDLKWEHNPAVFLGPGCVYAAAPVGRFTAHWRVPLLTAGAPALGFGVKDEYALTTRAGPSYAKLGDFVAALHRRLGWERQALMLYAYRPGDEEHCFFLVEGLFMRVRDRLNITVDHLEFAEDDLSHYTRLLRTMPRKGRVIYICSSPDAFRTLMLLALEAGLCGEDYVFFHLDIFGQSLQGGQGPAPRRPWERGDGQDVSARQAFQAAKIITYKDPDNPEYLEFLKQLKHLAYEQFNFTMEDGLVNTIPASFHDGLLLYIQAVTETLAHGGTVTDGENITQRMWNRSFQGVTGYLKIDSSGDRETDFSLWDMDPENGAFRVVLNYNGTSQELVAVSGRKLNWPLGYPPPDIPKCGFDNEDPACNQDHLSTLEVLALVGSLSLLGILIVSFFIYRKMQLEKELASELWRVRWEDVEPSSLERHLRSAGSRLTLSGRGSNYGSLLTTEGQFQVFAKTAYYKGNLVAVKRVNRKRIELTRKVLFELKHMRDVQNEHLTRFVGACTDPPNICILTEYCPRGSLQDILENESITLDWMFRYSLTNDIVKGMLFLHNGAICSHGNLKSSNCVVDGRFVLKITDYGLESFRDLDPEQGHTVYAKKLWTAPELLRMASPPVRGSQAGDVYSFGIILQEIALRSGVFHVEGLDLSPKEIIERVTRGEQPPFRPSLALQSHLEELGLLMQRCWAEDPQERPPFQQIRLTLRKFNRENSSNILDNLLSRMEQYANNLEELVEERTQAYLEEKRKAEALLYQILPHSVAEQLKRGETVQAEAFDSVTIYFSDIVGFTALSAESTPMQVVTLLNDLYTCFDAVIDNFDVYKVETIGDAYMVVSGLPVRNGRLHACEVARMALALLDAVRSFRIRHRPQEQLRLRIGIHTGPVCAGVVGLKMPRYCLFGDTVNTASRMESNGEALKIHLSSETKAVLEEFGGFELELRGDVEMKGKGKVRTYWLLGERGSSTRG
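Compound pre-incubated 30 min at room temperature on GloSensor-loaded HEK293 cells stably carrying hNpr1 and the pGS-40F cGMP biosensor. Stimulation uses hNppA at 0.1 nM final; luminescence is taken at baseline and 20 min post-agonist.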
NIH3T3 tox = NIH 3T3 cell cytotoxicity; 94,000 compounds, 4.3% hits; NIH 3T3 viability, CellTiter-Glo ATP luminescence, 48-72 h; Potency, µM (top dose mostly 96.7 µM), for the others: at the highest dose activity change, negative = cytotoxicity, most hits filed as inhibitors; also: % is scaled to controls: 0 for no effect and ±100 for the full control effect; nearly all actives have a fitted effect of over 55% in size
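Mouse fibroblast NIH 3T3 cells, 400 per well, received compound via pintool and were incubated for 48 or 72 hr prior to CellTiter-Glo ATP luminescence measurement.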
HEK cytotox = kills HEK 293 cells. HEK 293 viability, ATP luminescence (CellTiter-Glo), 48-72 h. Potency, µM (series often up to 115 µM), inactives show at the top dose activity change, negative = cytotoxicity, usual class: inhibitors. 94,000 compounds, 6.6% hits; also: % is scaled to controls: 0 for no effect and ±100 for the full control effect; nearly all actives have a fitted effect of over 60% in size
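HEK 293 cells seeded at 250 cells/well were exposed to compound for 48 or 72 hr at 37 degree Celsius. Viability taken as ATP content by CellTiter-Glo luminescence.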
GPT2 inhibitor = inhibitors of human GPT2 alanine aminotransferase; Recombinant GPT2, coupled pyruvate oxidase/HRP Amplex Red fluorescence; Potency, µM (top dose mostly 57.7 µM), for the others: at the highest dose activity change, negative = inhibition, usual class: inhibitors; 100,000 compounds, 0.25% hits; AID 1671188; also: % is scaled to controls: 0 for no effect and ±100 for the full control effect; nearly all actives have a fitted effect of over 60% in size
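GPT2 10ng/uL, a-KG 250uM, L-Ala 2mM, HEPES pH7.5 + 0.0001% Tween; 30 min RT. Then Amplex mix (PO/HRP/ThPP), 30 min RT dark, fluorescence. AOA 50uM used as positive control.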
FLuc SDR -ATP = stabilizes firefly luciferase without ATP; shares compounds with FLuc inh-1; Purified FLuc-C-HiBiT, Nano-Glo HiBiT luminescence, no ATP; Potency, µM (highest dose often 32.7 µM), without a hit: at the highest dose activation (signal gain), actives largely listed as activators; 1,300 compounds, 7.8% hits; also: nearly all actives have a fitted effect of over 55% in size
FLuc SDR ATP = stabilizes firefly luciferase with ATP present; shares compounds with FLuc inh-1; purified FLuc-C-HiBiT + ATP, HiBiT complementation luminescence; Potency, µM (series often up to 32.7 µM), for inactives: at the top dose activation (gain of signal), most hits filed as activators; 1,300 compounds, 8.7% hits;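 also: signal reports ligand binding via conformational change of the enzyme rather than luciferase catalysis; % of control where 0% means no effect; nearly all actives have a fitted effect of over 55% in size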
FLuc inh-2 = blocks firefly luciferase enzymatic activity. shares compounds with FLuc inh-1. purified FLuc-C-HiBiT enzyme, luciferin luminescence. Potency, µM (titrated, usually from 32.7 µM), inactives show at the highest dose activity change, negative = inhibition, hits mostly inhibitors. AID 1963320. 1,300 compounds, 42% hits; also: % is scaled to controls: 0 for no effect and ±100 for the full control effect; nearly all actives have a fitted effect of over 70% in size
The depositor's hits bear a star; i = inactive; u = inconclusive; x = not tested or not shown; [ ] = dose if it differs, or a comment. A selection: hits, their analogues and other compounds. The true share with any hit is near 10%. Unless noted, calls follow the shape of the dose curve; as a rule, active = well fitted curve in the direction sought with a large enough effect; inconclusive = small, poorly fitted or top-dose-only effect, or another doubt; inactive = no such curve, though single readings can be large; an effect the other way counts as inactive or inconclusive. Potency is read from the fitted curve at half-maximal effect.

SMILES	FLuc inh-1	hNpr1 antagonist	NIH3T3 tox	HEK cytotox	GPT2 inhibitor	FLuc SDR -ATP	FLuc SDR ATP	FLuc inh-2
C[S+](=O)([O-])c1ccc(-c2nnc3ccc(C(=O)NCc4cccc(Cl)c4)cn23)cc1	x	x	u	u	i	x	x	x
Cc1nnnn1CCCN1CCc2onc(-c3ccc(C(F)(F)F)cc3)c2C1	i	-2.9%	-28.4%	u	u	x	x	x
O=C(O)CCSc1nnc(-c2ccc(Cl)cc2Cl)o1	x	x	x	x	x	u	0.7µM*	0.495µM*
Cc1ccc(NC(=O)Cn2cccc2-c2nc(-c3ccc4c(c3)OCO4)no2)c(Cl)c1	i	-24.2%	i	-1.9%	i	x	x	x
O=C(NCCc1ccccc1F)c1ccc2oc(-c3cccnc3)nc2c1	x	x	u	-19.6%	i	x	x	x
Cn1cccc1-c1noc(C2CCN(Cc3noc(-c4ccccc4)n3)C2)n1 (stereo unspecified)	x	x	u	u	-10.4%	x	x	x
OCc1cn(CC2CCN(c3ncnc4nc[nH]c34)CC2)nn1	i	3.1%	i	-3.7%	i	9.2%	7.5%	-2.3%
O=C1CCN(Cc2ccc(F)cc2F)CCCC(c2nc(-c3cnccn3)no2)CCN1 (stereo unspecified)	i	1.7%	u	u	i	x	x	x
OC1CCCN(c2ccc(-c3nc(-c4cccc(C(F)(F)F)c4)no3)cn2)C1 (stereo unspecified)	1.58µM*	10µM*	u	u	u	14.9%	12.5%	u
O=C(Nc1cnc(-c2ccc(Cl)cc2)nc1)C1CCC1	0.282µM*	5.62µM*	-0.8%	2.0%	i	u	u	1.24µM*
COC1CCN(C(=O)c2ccc(C(C)(C)C)cc2)CC(=O)N(C)c2ccccc21 (stereo unspecified)	x	x	-24.6%	u	x	x	x	x
Cc1cc2cc(-c3c(C)noc3C)nc(-c3ccc([S+](C)(=O)[O-])cc3)c2o1	i	1.3%[70.6 µM]	u	-19.6%[172 µM]	-9.7%[88.5 µM]	x	x	x
COc1cccc(CN2CCCC(C(=O)NCc3ccccc3)CCNC(=O)CC2)c1 (stereo unspecified)	i	0.2%	-0.9%	i	i	x	x	x
COc1ccc(-c2cc(N3CCC(NC(=O)c4cccc(C)c4)C3)n[nH]2)cc1 (stereo unspecified)	i	0.7%	-17.0%	u	u	x	x	x
COCC(=O)N1CCC(c2noc(COc3ccc(F)cc3)n2)CC1	x	x	-12.1%	-12.8%	i	x	x	x
O=C(Nc1ccc2c(c1)OCCO2)N1CC(c2nc(CCOCC3CC3)no2)C1	11.2µM*	2.0%	-26.1%	u	3.4%	21.5%	13.0%	u
CCc1cc(N2CCN(C(=O)[C@H]3CCC[C@@H](O)C3)CC2)ncn1	i	5.1%	-15.5%	-9.4%	i	x	x	x
CCOC(=O)c1ccc(NC(=O)CSc2nnc(CNC(=O)c3ccc(OC)cc3)n2CC)cc1	x	x	x	x	x	14.7%	11.5%	u
O=C(C1CCCCc2nnc(-c3ccccc3)n21)N1CCCC1 (stereo unspecified)	x	x	-8.8%	2.3%	1.2%	x	x	x
CC(C)(C)C(=O)N1CCCC(C(=O)N2CCCC2c2nc3ccncc3[nH]2)C1 (stereo unspecified)	x	x	-23.8%	-12.4%	i	x	x	x
CC(C)c1noc(C2Cc3ccccc3N2C(=O)CCn2cnnn2)n1 (stereo unspecified)	i	-1.8%	2.7%	6.2%	i	x	x	x
O=C(Nc1ccc(F)cc1)C1CCN(C(=O)c2ncn3c2COC(c2ccccc2)C3)CC1 (stereo unspecified)	1.58µM*	u	-31.4%	-29.5%	2.5%	9.3%	1.11µM*	1.76µM*
COC(=O)C1CCN(c2csc3ccc(C)cc3c2=O)CC1	x	x	x	x	x	30.7%	u	7.85µM*
OC1CN(Cc2ccc(-c3cnc4c(OCc5ccccc5)nccn34)cc2)C1	5.01µM*	-27.4%[70.6 µM]	89.1µM*	u	-1.0%[88.5 µM]	25.9%[49.3 µM]	u	u
CCN1CCN(C(=O)C2CCCN(c3ccnc4ccnn34)C2)CC1 (stereo unspecified)	x	x	-15.2%	-20.5%	-6.8%	x	x	x

From PubChem BioAssay
